A selection: hits, their analogues and other compounds. The true share with any hit is near 2.9%.
TRPML1 inh: qHTS for Inhibitors of the Human Mucolipin Transient Receptor Potential 1 (TRPML1). TRPML1-inducible cells, Ca2+ dye fluorescence, FDSS; active compounds read low; inhibition of EC80 agonist-evoked calcium signal. activity change, negative = inhibition, % (no concentration beside the values). 390,000 compounds, 0.02% hits. AID 624415, 2012; in the data active = activity change below about -50%; inconclusive = between about -30% and that limit;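 note: stimulus is agonist 54-4 at its EC80 concentration; % is set by controls: 0 for no effect and ±100 for the full control effect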
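TRPML1-DL cells, Tet-induced overnight (~16 h, 37 °C) at 1,500 cells/well, were loaded with Ca8 no-wash dye plus quencher for 45-90 min at room temperature. Compounds were pinned during FDSS kinetic reading; agonist 54-4 at EC80 (4 uM final) then added.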
D3 ag: qHTS of D3 Dopamine Receptor Agonist: qHTS; D(3) dopamine receptor (Homo sapiens), P35462; D3R DiscoveRx beta-arrestin cells, luminescence, 90 min; max activation, %; 410,000 compounds, 0.58% hits; AID 652048, 2013; in the data active = max activation above about 30%; note: 0% is about no effect
Target sequence (P35462 whole entry, looked up): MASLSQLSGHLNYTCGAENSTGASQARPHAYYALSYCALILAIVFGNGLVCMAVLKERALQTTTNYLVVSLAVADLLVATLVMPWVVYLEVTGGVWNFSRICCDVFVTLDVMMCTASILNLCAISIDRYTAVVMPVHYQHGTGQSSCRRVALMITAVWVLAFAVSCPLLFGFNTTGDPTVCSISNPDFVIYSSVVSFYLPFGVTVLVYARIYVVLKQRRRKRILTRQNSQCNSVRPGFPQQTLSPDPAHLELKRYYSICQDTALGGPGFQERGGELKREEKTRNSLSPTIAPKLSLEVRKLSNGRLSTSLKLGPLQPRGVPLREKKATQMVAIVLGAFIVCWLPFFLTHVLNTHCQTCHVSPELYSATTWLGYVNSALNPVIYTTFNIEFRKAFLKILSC
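Cells at 1500/well, incubated overnight, then treated with pinned compounds (dopamine as control) for 90 min at 37 degrees C. DiscoveRx reagent added for 30 - 60 minutes at room temperature; luminescence read.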
D3 antag: qHTS of D3 Dopamine Receptor Antagonist: qHTS | D3R cells, DiscoveRx beta-arrestin luminescence, antagonist mode; active compounds read low | max response, negative = inhibition, % | 360,000 compounds, 2.5% hits; in the data active = max response below about -50%; inconclusive = no clear call, values can overlap the other calls; note: % is set by controls: 0 for no effect and ±100 for the full control effect
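Cells plated overnight at 1500 cells/well, then exposed to library compounds with dopamine controls for 90 minutes at 37 degrees C. DiscoveRx reagent added for 30–60 minutes at room temperature; luminescence read, quantitative HTS format.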
TRPML1 ag: qHTS for Agonists of the Human Mucolipin Transient Receptor Potential 1 (TRPML1); Mucolipin-1 (Homo sapiens), Q9GZU1; TRPML1-expressing cells, Ca2+ dye fluorescence, FDSS; activation, % (test concentration not listed); 410,000 compounds, 0.12% hits; in the data active = activation above about 50%; inconclusive = mostly about 30% to 49%; note: 0% is about no effect
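Calcium fluorescence on an FDSS kinetic reader gave the read-out. Tet-induced TRPML1-DL cells were plated overnight, dye-loaded (Ca8 with quencher, 45-90 min, room temperature, dark), then read 110 s after compound addition, and again 110 s after 4uM final 54-4 (EC80).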
* hit, by the source's call; ? = inconclusive; · = no result shown; ! = repeats disagree.

SMILES	TRPML1 inh	D3 ag	D3 antag	TRPML1 ag
Cc1ccccc1C(=O)NCC(=O)OCC(=O)NNC(=O)c1ccccc1F	21	-7	?	0
Cc1ccccc1S(=O)(=O)N1CCN(c2nc(-c3cccs3)nc3ccccc23)CC1	·	·	·	0
O=C(/C=C/c1ccccc1)NC(=S)NNC(=O)Cc1cccs1	-1	-5	-72*	2
O=C(O)c1cnc(-c2ccccc2)nc1-c1ccccc1	17	4	3	0
O=C1C(Nc2cccc(O)c2)=C(N2CCCCC2)C(=O)c2ccccc21	-8	-14	?	1
CCOC(=O)/C(=C/C=C1\Sc2ccccc2N1CC)C(C)=O	4	-7	2	80*
COc1ccc(-c2nc(CSc3nnc(C)n4c3cc3sccc34)c(C)o2)cc1	-17	-24	·	0
CCN(Cc1nc(-c2ccc(OC)c(OC)c2)no1)S(=O)(=O)c1ccc(OC)cc1	7	4	·	3
COc1ccc(Cn2c(C(=O)O)c(CNCc3ccco3)c3ccc(OC)cc32)cc1	-11	2	·	1
CCN(C1CCCCC1)S(=O)(=O)c1ccc(S(=O)(=O)N2CCN(CCC#N)CC2)cc1	23	-3	-53*	2
COc1cc(OC)cc(-c2sc3ccc(OC)cc3c2C#CC(C)(C)O)c1	-10	36*	29	2
Cn1c(C=O)c(C#CC(C)(C)O)c2ccccc21	52	12	17	0
CC(C)CC(=O)NCC(c1ccc2c(c1)OCO2)N1CCN(c2ccccc2F)CC1 (stereo not given)	18	-21	·	0
CCOc1cc(OCC)cc(C(=O)NCCN2CCC(n3c(=O)[nH]c4ccccc43)CC2)c1	·	-8	-95*	-1
Cc1cc(F)ccc1NC(=O)CCS(=O)(=O)c1cc2c(cc1C)NC(=O)CO2	-6	8	·	5
O=C(CCCc1ccccc1)N1CCN(C2CCCCC2)CC1	5	-6	-84*	0
CC1CCN(S(=O)(=O)c2ccc(NC(=O)CN3CCN(C)CC3)cc2)CC1	-24	-13	-23	1
COc1ccc(-n2c(/C=C/c3cccc4ccccc34)nc3ccccc3c2=O)cc1Cl	4	4	·	1
CCC(CO)NC(=O)C(=O)Nc1c2c(nn1-c1ccc(F)cc1)CSC2 (stereo not given)	11	4	·	0
COc1ccc(-c2nc(S(=O)(=O)c3ccccc3)c(N3CCOCC3)o2)cc1	22	25	5	0
C/C=C/c1ccc(OCCNCc2ccccc2)c(OC)c1	5	-19	-77*	-1
Cc1ccc(NC(=O)C[n+]2cc(-c3ccc(C)cc3)n3c2CCC3)cc1	4	-29	-66*	0
CCOC(=O)c1c(C)oc2c1c(C=NCc1ccccn1)c(O)c1ccccc12	8	0	-105*	1
N#Cc1c(NC(=O)c2cnccn2)sc2c1CCCC2	-3	-4	4	-1
O=C(Nc1cccnc1)c1cc(-c2cccs2)on1	11	-23	-61*	0
SMILES	TRPML1 inh	D3 ag	D3 antag	TRPML1 ag
CCOC(=O)N=S(N)(=O)c1ccccc1 (stereo not given)	15	32*	16	0
C#CC(=O)N(c1cc(OC)ccc1OC)C(C(=O)NC1CCCC1)c1cccs1 (stereo not given)	-8	-6	-62*	0
C/C(=N\NC(=S)Nc1cccc(C)c1)c1ccccc1	11	-1	-52*	4
C/C=C1\[C@H]2C=C(C)C[C@]1(N)c1ccc(=O)[nH]c1C2	·	7	·	·
CC1CCCN(CCCNC(=O)c2ccc3c(c2)N(Cc2ccccc2F)C(=O)c2ccccc2S3(=O)=O)C1 (stereo not given)	-1	-26	-112*	0
CC(C)CC(=O)NC(NC(=S)Nc1sc2c(c1C#N)CCCC2)C(Cl)(Cl)Cl (stereo not given)	5	-5	-83*	0
Cc1ccc(NC(=O)C2=CC(c3ccc4c(c3)OCO4)=NS(=O)(=O)N2C)cc1	35	-17	·	1
CCN(CC)CCNCC(O)(c1ccc(Cl)cc1)c1ccc(Cl)cc1	5	-25	-60*	0
CCc1cccc(NC(=O)C(c2ccccc2)N2Cc3ccccc3C2=O)c1 (stereo not given)	13	-13	·	1

Source: PubChem BioAssay
